From PubChem BioAssay (NCATS)
Inconclusive results are not listed. The source made the active and inactive calls. Calls follow the shape of the dose curve; as a rule, active = well fitted curve in the direction sought with a large enough effect; inconclusive = small, poorly fitted or top-dose-only effect, or another doubt; inactive = no such curve, though single readings can be large; an effect the other way counts as inactive or inconclusive.

Tests used:
[1] = Quantitative High-Throughput drug screen in 47 multiple myeloma cell lines against the NCATS MIPE library collection: ARP1_JJKsccF8 cell viability assay (AID 1918928; also: nearly all actives have a fitted effect of over 40% in size)
In short: (§1)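 500 cells/well; MIPE 4.0 library pinned in; 48 h, 37 °C, 5% CO2; CellTiter-Glo ATP luminescence. Controls: DMSO = 100% viability, medium only = 0%.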

[2] = Quantitative High-Throughput drug screen in 47 multiple myeloma cell lines against the NCATS MIPE library collection: JIM3_ECACC cell viability assay (AID 1918963; also: nearly all actives have a fitted effect of over 35% in size)
In short: (§2)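 Myeloma cells (500 per well) were exposed to MIPE 4.0 compounds by pin transfer and incubated 48 hours at 37C, 5% CO2. Viability was read as ATP by CellTiter-Glo luminescence, normalised to DMSO (100%) and media-only (0%) wells.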

[3] = Quantitative High-Throughput drug screen in 47 multiple myeloma cell lines against the NCATS MIPE library collection: JJN3_DSMZ cell viability assay (AID 1918966; also: nearly all actives have a fitted effect of over 50% in size)
In short: (§3)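 Luminescent ATP measurement with CellTiter-Glo gives viability, scaled between DMSO-only wells (100%) and media-only wells (0%). Cells, 500 per well, faced library compounds for 48 hours at 37C.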

[4] = Quantitative High-Throughput drug screen in 47 multiple myeloma cell lines against the NCATS MIPE library collection: ARD_JJKsccE7 cell viability assay (AID 1918929)
In short: as §3

[5] = Quantitative High-Throughput drug screen in 47 multiple myeloma cell lines against the NCATS MIPE library collection: Karpas620_DSMZ cell viability assay (AID 1918959); also: nearly all actives have a fitted effect of over 30% in size
In short: as §2

[6] = Quantitative High-Throughput drug screen in 47 multiple myeloma cell lines against the NCATS MIPE library collection: KMM1_JCRB cell viability assay (AID 1918960); also: nearly all actives have a fitted effect of over 30% in size
In short: as §1

[7] = Quantitative High-Throughput drug screen in 47 multiple myeloma cell lines against the NCATS MIPE library collection: Karpas417_ECACC cell viability assay (AID 1918961); details: Karpas417 myeloma viability, CellTiter-Glo ATP luminescence, 48 h; viability (% of DMSO): at 45.8 µM (top of the series)
In short: (§4)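 CellTiter-Glo ATP luminescence gave viability after 48 h compound treatment at 37C of 500 multiple myeloma cells per well. Normalisation used DMSO-only wells as 100% and media-only wells as 0% viability; primary qHTS of approved and investigational drugs.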

[8] = Quantitative High-Throughput drug screen in 47 multiple myeloma cell lines against the NCATS MIPE library collection: JIM1_ECACC cell viability assay (AID 1918964)
In short: as §3

[9] = Quantitative High-Throughput drug screen in 47 multiple myeloma cell lines against the NCATS MIPE library collection: KHM11_PLB cell viability assay (AID 1918962); also: nearly all actives have a fitted effect of over 35% in size
In short: as §2

[10] = Quantitative High-Throughput drug screen in 47 multiple myeloma cell lines against the NCATS MIPE library collection: INA6_PLB cell viability assay (AID 1918965; also: nearly all actives have a fitted effect of over 55% in size)
In short: as §4
Potency is read from the fitted curve at half-maximal effect.

COc1ccc(-c2coc3cc(O)cc(O)c3c2=O)cc1
inactive: Potency [1] | Potency [2] | Potency [3]

CC(C)(C)C(=O)Oc1ccc2c(c1)nc(NC(=O)c1cccc([N+](=O)[O-])c1)n2CCCO
inactive: Potency [4] | Potency [5] | Potency [6] | Potency [7] | Potency [2] | Potency [8]

CC[C@]1(O)C[C@@H]2CN(CCc3c([nH]c4ccccc34)[C@@](C(=O)OC)(c3cc4c(cc3OC)N(C=O)[C@@H]3C45CCN4CC=C[C@](CC)([C@H]45)[C@@H](OC(C)=O)[C@]3(O)C(=O)OC)C2)C1 (some centres not stated)
active: Potency [3] 20.9 µM
inactive: Potency [4] | Potency [5] | Potency [6] | Potency [7] | Potency [8]

O=c1cc(N2CCOCC2)oc2c(-c3cccc4c3sc3ccccc34)cccc12
active: Potency [4] 11.8 µM | Potency [5] 16.6 µM | Potency [6] 5.9 µM | Potency [9] 5.9 µM | Potency [2] 3.32 µM | Potency [8] 2.96 µM | Potency [3] 14.8 µM

COc1ccc(C2Sc3ccccc3N(CCN(C)C)C(=O)C2OC(C)=O)cc1 (configuration not stated)
inactive: Potency [4] | Potency [5] | Potency [6] | Potency [9] | Potency [2] | Potency [3]

Clc1ccc(CCC(Cn2ccnc2)Sc2c(Cl)cccc2Cl)cc1 (configuration not stated)
active: Potency [4] 13.2 µM | Potency [5] 18.7 µM

C[C@]12CC[C@@H]3c4ccc(O)cc4C[C@@H](CCCCCCCCCS(=O)CCCC(F)(F)C(F)(F)F)[C@H]3[C@H]1CC[C@H]2O (some centres not stated)
inactive: Potency [4] | Potency [5] | Potency [6] | Potency [9] | Potency [2] | Potency [10]

CC(C)(C)NC(=O)Nc1cccc(Nc2ncc(F)c(NC(C)(C)CO)n2)c1
active: Potency [1] 10.5 µM | Potency [2] 13.2 µM | Potency [10] 18.7 µM

Cc1cc(OCCCc2c(C(=O)O)n(Cc3cccnc3)c3c(-c4c(COc5ccc(N6CCN([S+](C)(=O)[O-])CC6)cc5)nn(C)c4C)cccc23)cc(C)c1Cl
active: Potency [6] 9.35 µM | Potency [3] 26.4 µM
inactive: Potency [4] | Potency [5]

C[C@H]1[C@H](NC(=O)C(=NOC(C)(C)C(=O)O)c2csc(N)n2)C(=O)N1S(=O)(=O)O
inactive: Potency [4] | Potency [5] | Potency [6] | Potency [9] | Potency [2]

CN(C)Cc1ccc(-c2nc3cccc4c3n2CCNC4=O)cc1
active: Potency [4] 29.6 µM | Potency [5] 23.5 µM | Potency [6] 18.7 µM | Potency [7] 14.8 µM | Potency [9] 11.8 µM | Potency [2] 20.9 µM | Potency [8] 11.8 µM | Potency [10] 16.6 µM | Potency [3] 18.7 µM

Nc1nc(F)nc2c1ncn2[C@@H]1O[C@H](COP(=O)(O)O)[C@@H](O)[C@H]1O
active: Potency [4] 0.0019 µM | Potency [5] 18.7 µM | Potency [7] 4.18 µM
inactive: Potency [6] | Potency [2] | Potency [10] | Potency [3]

NC1=N[C@@]2(c3cc(NC(=O)c4ccc(F)cn4)ccc3F)COC[C@@H]2CS1
active: Potency [4] 1.87 µM | Potency [6] 3.32 µM | viability (% of DMSO) [7] 105% | Potency [9] 13.2 µM | Potency [10] 14.8 µM
inactive: Potency [2]

CCCCCN(C)CCC(O)(P(=O)(O)O)P(=O)(O)O
inactive: Potency [4] | Potency [9] | Potency [2] | Potency [8] | Potency [10]
active: viability (% of DMSO) [7] 78.6%

COc1cc(N2CCC(N3CCN(C)CC3)CC2)ccc1Nc1ncnc(Nc2ccccc2S(=O)(=O)C(C)C)n1
active: Potency [2] 5.26 µM | Potency [10] 14.8 µM
inactive: Potency [4]

CC(=NNC(=S)N1CCC1)c1ccccn1
active: Potency [4] 0.001 µM
inactive: Potency [7] | Potency [2] | Potency [10]

Cc1ccc(Nc2cc(-c3cccc(N4C(=O)c5ccccc5C4=O)c3)ncn2)cc1NS(C)(=O)=O
active: Potency [4] 20.9 µM | Potency [6] 18.7 µM | Potency [7] 4.69 µM | Potency [2] 18.7 µM | Potency [10] 16.6 µM | Potency [3] 18.7 µM

NC(=O)NN=Cc1ccc([N+](=O)[O-])o1
active: Potency [5] 18.7 µM

O=c1cc(-c2ccccc2)oc2cc(O)c(O)c(O)c12
inactive: Potency [4] | Potency [6]

O=c1c(O)c(-c2ccc(O)cc2)oc2cc(O)cc(O)c12
active: Potency [4] 13.2 µM | Potency [6] 16.6 µM | Potency [7] 16.6 µM | Potency [10] 16.6 µM

CC(C)OC(=O)C(C)(C)Oc1ccc(C(=O)c2ccc(Cl)cc2)cc1
inactive: Potency [4] | Potency [6] | Potency [2]
active: Potency [9] 26.4 µM | Potency [3] 16.6 µM

CCCCCNC(=O)N1CCC(CN(Cc2ccc(Cl)cc2)Cc2ccc([N+](=O)[O-])s2)C1 (configuration not stated)
active: Potency [4] 20.9 µM | Potency [5] 18.7 µM | Potency [3] 23.5 µM

Cc1ccc([C@@H]2O[C@H](CO)[C@@H](O)[C@H](O)[C@@H]2O)cc1Cc1ccc(-c2ccc(F)cc2)s1
active: Potency [4] 20.9 µM | Potency [6] 16.6 µM

COc1ccc(C2CC(c3ccccc3)=NN2c2ccc(S(N)(=O)=O)cc2)cc1 (configuration not stated)
active: Potency [4] 23.5 µM | Potency [6] 18.7 µM | Potency [2] 18.7 µM | Potency [8] 14.8 µM | Potency [10] 23.5 µM
inactive: Potency [9]
